aSyn UTR act = Activators via SNCA 5'UTR binding, MLPCN. AID 1814. alpha-synuclein 5'UTR reporter, activators screen. 300,000 tested, 7.1% active. activity score, % (tested at 7.5 µM), hits read low; in the data active = activity score below about -60%
Starred values were filed as active, the others as inactive. Not all results are given here.

How did CC(=O)Nc1nc2ccccc2n1CCOc1ccccc1Cl do in these assays?
aSyn UTR act: 73

What do the screens show for `O=C1c2ccccc2-c2c1nc1c([n+]2[O-])CCCC1`?
aSyn UTR act: -97*

How did Cc1nc(NC(=O)c2cccc(Cl)c2)sc1C(=O)N1CCCCC1 do in these assays?
aSyn UTR act: -138*

Results for Cc1ccc(N=C/C(C(=O)C(F)(F)F)=C(\O)c2cccs2)cc1 ?
aSyn UTR act: -89*

How did CC(C)(C)c1ccc(OCC(=O)N2CCCCCC2)c(Br)c1 do in these assays?
aSyn UTR act: -144*

Results for Cc1ccc(C(=O)/C=C/Nc2ccccc2C(N)=O)o1 ?
aSyn UTR act: -200*

How did COc1cccc(/C=N/Nc2ccc([N+](=O)[O-])cc2)c1O do in these assays?
aSyn UTR act: -150*

Results for Cc1ccc2oc(-c3ccccc3)nc2c1 ?
aSyn UTR act: -188*

What do the screens show for `Cc1cccc(C(=O)Nc2nnc(-c3ccc(C(C)(C)C)cc3)s2)c1`?
aSyn UTR act: -102*

What do the screens show for `CCOC(=O)c1c(C)[nH]c(C(=O)Nc2ccc(NC(C)=O)cc2)c1C`?
aSyn UTR act: 89

How did Cc1ccc(-n2cnc3cc(NCc4cccs4)ccc32)cc1 do in these assays?
aSyn UTR act: -94*

How did O=C(Oc1ccccc1/C=C\C(=O)c1cc2ccccc2o1)c1ccccc1 do in these assays?
aSyn UTR act: -300*

What do the screens show for `NC(=O)c1ccccc1NC(=O)c1ccc2c(c1)OCO2`?
aSyn UTR act: -152*

Results for CCN(CC(=O)c1c(N)n(C)c(=O)n(C)c1=O)c1cccc2ccccc12 ?
aSyn UTR act: -72*

Results for CCCN1CCC(=NNc2ccc(S(=O)(=O)N3CCOCC3)cc2[N+](=O)[O-])CC1 ?
aSyn UTR act: 64

Results for N#C/C(=C(/O)CN1CCCC1)c1nc(-c2ccccc2)cs1 ?
aSyn UTR act: -115*

How did Cc1cc(C)n2nc(-c3ccc(F)cc3)nc2n1 do in these assays?
aSyn UTR act: -109*

Results for CC1CCC(NC(=O)c2cc3c(=O)n(C)c4ccccc4c3n2C)CC1 (stereo not given) ?
aSyn UTR act: -98*

What do the screens show for `O=C(Nc1ccc2c(c1)OCO2)C1COc2ccccc2O1` (stereo not given)?
aSyn UTR act: -177*

How did Nc1c(-c2cccc(Cl)c2)cnc2c(-c3ccccc3)cnn12 do in these assays?
aSyn UTR act: -243*

What do the screens show for `Cc1cc(C(=O)Nc2nnc(C3CCCCC3)s2)no1`?
aSyn UTR act: -63*

How did CCCCc1nc2cc(C(=O)NC(C)c3cnn(C)c3)ccc2o1 (stereo not given) do in these assays?
aSyn UTR act: -77*

Results for C=C1C(=O)O[C@@H]2C[C@@H](C)[C@@H]3C=CC(=O)[C@@]3(C)[C@@H](OC(C)=O)[C@H]12 ?
aSyn UTR act: 95

How did O=C(CSc1ccccn1)Nc1ccc2c(c1)C(=O)c1ccccc1C2=O do in these assays?
aSyn UTR act: -68*

What do the screens show for `CCCCCCCCCCn1ccc(=N)cc1`?
aSyn UTR act: 106

How did COc1ccc(OCc2cccc(C(=O)Nc3cc(C)on3)c2)cc1 do in these assays?
aSyn UTR act: 66

Results for Cc1ccc(C(=O)Nc2nc(C)c(C(=O)N(C)C)s2)o1 ?
aSyn UTR act: -77*

What do the screens show for `CC(=O)c1ccc(OCc2cc(C(=O)N3CCC(Oc4ccccc4C)CC3)no2)cc1`?
aSyn UTR act: -182*

How did CN(C)S(=O)(=O)c1ccc(NC(=O)c2ccccn2)cc1 do in these assays?
aSyn UTR act: -79*

How did COC(=O)N/N=C/c1ccc(-c2cc(Cl)cc(Cl)c2)o1 do in these assays?
aSyn UTR act: 52

Results for CCCOc1ccc2c(C)c(CC(=O)OC)c(=O)oc2c1 ?
aSyn UTR act: -118*

What do the screens show for `Cc1ccccc1NC(=O)c1cc2ccccn2n1`?
aSyn UTR act: -109*

Results for Cc1cc(NC(=O)C2CCCCC2)ncc1NC(=O)c1ccccn1 ?
aSyn UTR act: -73*

Results for CC(C)c1ccc(NC(=O)Nc2cnccn2)cc1 ?
aSyn UTR act: -212*

Results for Cc1ccc(NC(=O)C(=O)NCC2CCCO2)cc1 (stereo not given) ?
aSyn UTR act: -85*

Results for COc1ccc(-c2noc(Cc3cccs3)n2)cc1 ?
aSyn UTR act: -188*

What do the screens show for `COCC(=O)Nc1ccccc1C(=O)Nc1ccc(OC)cc1`?
aSyn UTR act: -90*

What do the screens show for `O=C(Nc1ccc2c(c1)OCO2)c1cc(-c2ccccc2Cl)on1`?
aSyn UTR act: -143*

Results for COc1ccccc1C(=O)Nc1ccc(N2CCN(S(C)(=O)=O)CC2)cc1 ?
aSyn UTR act: -76*

What do the screens show for `O=C(NC1CC1)c1cccc(Nc2ccc(-c3ccc4c(c3)OCCO4)nn2)c1`?
aSyn UTR act: -145*

Results for CCc1cccc(NC(=O)COc2ccccc2)c1 ?
aSyn UTR act: -92*

How did CN(/N=C/c1ccncc1)c1cnc2ccccc2n1 do in these assays?
aSyn UTR act: -206*

Source: PubChem BioAssay
